Experimental findings from publication PMC7862700, “An all-to-all approach to the identification of sequence-specific readers for epigenetic DNA modifications on cytosine” are described below.

Experiment in all cases: DAPPL (digital affinity profiling via proximity ligation, sequencing); 10 mM Tris-HCl pH 7.5, 50 mM NaCl, 1 mM DTT, 4% glycerol, room temperature, 30 min; GST-TFs on glutathione beads, 16-mer random dsDNA library, 0.1% formaldehyde crosslink after washing; high values mean tight binding
One assay concerns the target T1, FEV (Homo sapiens, UniProt Q99581 1-238).
T1 sequence: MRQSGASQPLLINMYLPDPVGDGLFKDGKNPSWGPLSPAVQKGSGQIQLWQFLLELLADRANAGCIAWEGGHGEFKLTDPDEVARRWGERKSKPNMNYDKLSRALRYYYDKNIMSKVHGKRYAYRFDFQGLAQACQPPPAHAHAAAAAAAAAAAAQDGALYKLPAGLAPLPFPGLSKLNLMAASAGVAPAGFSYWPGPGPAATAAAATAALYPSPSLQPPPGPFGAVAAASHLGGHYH
Particulars: protein: recombinant; tags: N-terminal GST; dsDNA, one strand shown. A digest of the protocol:
(§1)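 Pools were built from human transcription factors expressed in yeast as GST fusions, captured on glutathione beads and DNA-barcoded, along with a tag-only sample. Incubation with 200 nmole of a 16-mer random double-stranded DNA library lasted 30 min at room temperature in Tris/NaCl/DTT/glycerol buffer, and was followed by washing, 0.1% formaldehyde crosslinking, proximity ligation, PCR amplification and Illumina NextSeq500 sequencing. Binding signal is the quotient of each hexamer's read frequency for a factor and its frequency for the tag-only sample.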

Another assay addresses ETV5 (Homo sapiens, UniProt P41161 1-510). Particulars: protein: recombinant; tags: N-terminal GST; dsDNA, one strand shown. A digest of the protocol: as §1
Another assay has as its target HSF1 (Homo sapiens, UniProt Q00613 1-529). Particulars: protein: recombinant; tags: N-terminal GST; chain copies: 3; dsDNA, one strand shown. A digest of the protocol: as §1
Another assay addresses T2, SPIC (Homo sapiens, UniProt Q8N5J4 1-248).
T2 sequence: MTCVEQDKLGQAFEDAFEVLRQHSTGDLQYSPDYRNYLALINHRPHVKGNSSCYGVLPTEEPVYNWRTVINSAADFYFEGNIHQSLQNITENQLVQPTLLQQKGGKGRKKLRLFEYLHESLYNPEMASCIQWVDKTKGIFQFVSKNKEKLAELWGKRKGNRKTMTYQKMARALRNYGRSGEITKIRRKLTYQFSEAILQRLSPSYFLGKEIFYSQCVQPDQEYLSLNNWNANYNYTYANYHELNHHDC
Particulars: protein: recombinant; tags: N-terminal GST; dsDNA, one strand shown. A digest of the protocol:
as §1

A further assay concerns the target ELF4 (Homo sapiens, UniProt Q99607 1-663). Particulars: protein: recombinant; tags: N-terminal GST; dsDNA, one strand shown. A digest of the protocol: as §1
The target of a further assay is T3, ELK4 (Homo sapiens, UniProt P28324-2 1-405).
T3 sequence: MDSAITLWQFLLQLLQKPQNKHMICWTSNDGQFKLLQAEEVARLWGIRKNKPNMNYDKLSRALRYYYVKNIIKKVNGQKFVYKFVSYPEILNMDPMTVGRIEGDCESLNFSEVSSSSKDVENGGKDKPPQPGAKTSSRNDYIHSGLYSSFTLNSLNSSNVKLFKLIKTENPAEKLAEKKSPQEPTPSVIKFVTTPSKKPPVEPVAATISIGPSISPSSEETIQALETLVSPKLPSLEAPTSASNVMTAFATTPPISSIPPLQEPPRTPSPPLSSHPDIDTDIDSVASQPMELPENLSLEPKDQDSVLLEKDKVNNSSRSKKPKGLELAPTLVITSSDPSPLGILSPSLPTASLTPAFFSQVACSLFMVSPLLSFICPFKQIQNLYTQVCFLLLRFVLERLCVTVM
Particulars: protein: recombinant; tags: N-terminal GST; dsDNA, one strand shown. A digest of the protocol:
as §1

For another assay, the target named is T4, ETV2 (Homo sapiens, UniProt O00321 1-342).
T4 sequence: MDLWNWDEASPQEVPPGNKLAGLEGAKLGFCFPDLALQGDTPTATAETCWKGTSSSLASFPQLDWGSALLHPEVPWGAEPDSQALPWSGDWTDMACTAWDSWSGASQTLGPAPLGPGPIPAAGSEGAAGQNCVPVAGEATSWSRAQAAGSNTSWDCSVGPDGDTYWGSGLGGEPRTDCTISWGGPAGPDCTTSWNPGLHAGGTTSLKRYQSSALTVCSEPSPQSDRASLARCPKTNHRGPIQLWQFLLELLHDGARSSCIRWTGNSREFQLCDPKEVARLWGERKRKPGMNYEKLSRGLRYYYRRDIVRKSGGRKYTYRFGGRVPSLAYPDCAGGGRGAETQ
Particulars: protein: recombinant; tags: N-terminal GST; dsDNA, one strand shown. A digest of the protocol: as §1

A further assay deals with T5, ELF3 (Homo sapiens, UniProt P78545 1-371).
T5 sequence: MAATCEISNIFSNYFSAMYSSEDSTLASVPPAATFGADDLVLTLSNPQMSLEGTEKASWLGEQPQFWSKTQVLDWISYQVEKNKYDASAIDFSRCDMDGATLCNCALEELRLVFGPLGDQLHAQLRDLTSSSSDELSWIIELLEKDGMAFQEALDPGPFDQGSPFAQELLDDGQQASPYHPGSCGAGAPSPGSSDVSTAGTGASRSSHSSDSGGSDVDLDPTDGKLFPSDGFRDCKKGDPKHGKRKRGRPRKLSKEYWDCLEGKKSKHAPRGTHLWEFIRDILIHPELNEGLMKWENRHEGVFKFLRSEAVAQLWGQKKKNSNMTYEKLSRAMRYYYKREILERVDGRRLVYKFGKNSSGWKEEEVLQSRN
Particulars: protein: recombinant; tags: N-terminal GST; dsDNA, one strand shown. A digest of the protocol:
as §1

The target of a further assay is CRX (Homo sapiens, UniProt O43186 1-299). Particulars: protein: recombinant; tags: N-terminal GST; dsDNA, one strand shown. The essentials:
as §1

Another assay has as its target ETV1 (Homo sapiens, UniProt P50549 1-477). Particulars: protein: recombinant; tags: N-terminal GST; dsDNA, one strand shown. A digest of the protocol:
as §1

The target of the next assay is T6, ERF (Homo sapiens, UniProt P50548 1-548).
T6 sequence: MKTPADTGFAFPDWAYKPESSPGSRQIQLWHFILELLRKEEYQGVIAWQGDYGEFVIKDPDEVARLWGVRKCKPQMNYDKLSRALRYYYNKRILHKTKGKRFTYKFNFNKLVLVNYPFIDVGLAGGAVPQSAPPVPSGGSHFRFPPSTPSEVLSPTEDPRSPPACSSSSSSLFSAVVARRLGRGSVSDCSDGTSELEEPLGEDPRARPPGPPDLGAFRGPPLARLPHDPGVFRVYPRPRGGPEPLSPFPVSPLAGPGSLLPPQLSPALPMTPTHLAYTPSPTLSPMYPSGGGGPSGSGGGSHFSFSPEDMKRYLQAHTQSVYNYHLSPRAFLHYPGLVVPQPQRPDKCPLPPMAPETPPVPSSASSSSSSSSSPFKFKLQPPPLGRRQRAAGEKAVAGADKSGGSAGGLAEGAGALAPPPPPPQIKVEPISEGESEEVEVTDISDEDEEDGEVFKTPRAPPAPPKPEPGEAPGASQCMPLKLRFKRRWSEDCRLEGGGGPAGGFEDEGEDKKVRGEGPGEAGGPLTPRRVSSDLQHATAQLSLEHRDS
Particulars: protein: recombinant; tags: N-terminal GST; dsDNA, one strand shown. A digest of the protocol:
as §1

Another assay concerns the target T7, ETV3L (Homo sapiens, UniProt Q6ZN32 1-361).
T7 sequence: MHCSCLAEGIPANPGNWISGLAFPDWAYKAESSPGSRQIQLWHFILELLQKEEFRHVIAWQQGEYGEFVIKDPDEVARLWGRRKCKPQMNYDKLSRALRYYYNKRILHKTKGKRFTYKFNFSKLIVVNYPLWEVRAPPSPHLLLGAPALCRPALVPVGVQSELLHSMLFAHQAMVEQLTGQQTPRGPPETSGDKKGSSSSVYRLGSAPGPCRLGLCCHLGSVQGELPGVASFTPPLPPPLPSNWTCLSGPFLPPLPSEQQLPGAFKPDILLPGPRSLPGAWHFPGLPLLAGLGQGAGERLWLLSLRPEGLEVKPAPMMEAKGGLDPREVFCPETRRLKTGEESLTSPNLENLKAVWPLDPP
Particulars: protein: recombinant; tags: N-terminal GST; dsDNA, one strand shown. A digest of the protocol:
as §1

In a further assay the target is T8, ETS2 (Homo sapiens, UniProt P15036 1-469).
T8 sequence: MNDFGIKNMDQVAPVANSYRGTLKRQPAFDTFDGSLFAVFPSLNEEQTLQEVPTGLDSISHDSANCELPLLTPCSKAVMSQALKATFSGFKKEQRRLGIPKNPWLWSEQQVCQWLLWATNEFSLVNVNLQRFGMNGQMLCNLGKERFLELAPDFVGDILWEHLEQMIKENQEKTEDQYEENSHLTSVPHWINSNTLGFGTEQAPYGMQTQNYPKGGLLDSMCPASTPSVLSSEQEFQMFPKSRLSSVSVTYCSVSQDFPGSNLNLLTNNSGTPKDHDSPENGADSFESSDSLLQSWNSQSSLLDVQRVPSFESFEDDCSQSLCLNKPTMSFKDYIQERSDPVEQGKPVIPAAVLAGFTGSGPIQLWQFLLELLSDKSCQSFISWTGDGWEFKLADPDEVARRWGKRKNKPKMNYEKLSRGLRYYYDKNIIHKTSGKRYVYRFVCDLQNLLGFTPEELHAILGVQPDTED
Particulars: protein: recombinant; tags: N-terminal GST; dsDNA, one strand shown. A digest of the protocol:
as §1

In the next assay the target is T9, SPDEF (Homo sapiens, UniProt O95238 1-335).
T9 sequence: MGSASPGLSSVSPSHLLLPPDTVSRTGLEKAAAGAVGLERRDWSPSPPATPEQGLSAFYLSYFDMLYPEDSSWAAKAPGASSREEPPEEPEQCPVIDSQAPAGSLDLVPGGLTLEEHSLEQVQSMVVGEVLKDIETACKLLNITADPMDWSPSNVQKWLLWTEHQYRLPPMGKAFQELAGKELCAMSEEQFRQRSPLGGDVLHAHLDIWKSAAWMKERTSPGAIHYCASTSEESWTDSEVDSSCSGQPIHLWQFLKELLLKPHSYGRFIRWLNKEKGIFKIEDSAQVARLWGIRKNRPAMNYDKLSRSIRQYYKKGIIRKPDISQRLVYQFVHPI
Particulars: protein: recombinant; tags: N-terminal GST; dsDNA, one strand shown. A digest of the protocol: as §1

For a further assay, the target named is T10, ETV7 (Homo sapiens, UniProt Q9Y603 1-341).
T10 sequence: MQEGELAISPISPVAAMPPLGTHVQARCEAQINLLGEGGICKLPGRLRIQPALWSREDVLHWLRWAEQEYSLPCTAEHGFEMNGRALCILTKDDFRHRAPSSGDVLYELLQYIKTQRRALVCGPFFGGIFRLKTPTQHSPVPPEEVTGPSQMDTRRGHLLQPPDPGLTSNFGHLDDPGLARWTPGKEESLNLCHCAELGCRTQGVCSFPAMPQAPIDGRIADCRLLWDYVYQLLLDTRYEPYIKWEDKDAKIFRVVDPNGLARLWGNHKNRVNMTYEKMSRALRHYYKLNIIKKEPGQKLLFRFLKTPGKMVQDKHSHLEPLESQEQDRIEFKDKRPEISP
Particulars: protein: recombinant; tags: N-terminal GST; dsDNA, one strand shown. A digest of the protocol: as §1

A further assay has as its target T11, ELF5 (Homo sapiens, UniProt Q9UKW6-2 1-255).
T11 sequence: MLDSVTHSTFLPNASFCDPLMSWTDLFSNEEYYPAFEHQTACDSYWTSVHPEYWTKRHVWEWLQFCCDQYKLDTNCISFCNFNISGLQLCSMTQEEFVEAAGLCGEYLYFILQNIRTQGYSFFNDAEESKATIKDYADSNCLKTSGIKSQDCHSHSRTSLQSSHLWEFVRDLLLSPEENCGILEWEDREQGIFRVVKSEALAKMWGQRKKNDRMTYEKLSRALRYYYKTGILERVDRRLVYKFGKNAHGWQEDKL
Particulars: protein: recombinant; tags: N-terminal GST; dsDNA, one strand shown. A digest of the protocol:
as §1

For the next assay, the target named is T12, ETV3 (Homo sapiens, UniProt P41162-2 1-143).
T12 sequence: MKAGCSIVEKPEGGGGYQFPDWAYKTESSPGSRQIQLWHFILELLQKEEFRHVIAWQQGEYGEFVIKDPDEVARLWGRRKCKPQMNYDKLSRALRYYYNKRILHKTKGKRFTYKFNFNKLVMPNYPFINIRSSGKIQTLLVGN
Particulars: protein: recombinant; tags: N-terminal GST; dsDNA, one strand shown. A digest of the protocol: as §1

The next assay has as its target ETV6 (Homo sapiens, UniProt P41212 1-452). Particulars: protein: recombinant; tags: N-terminal GST; dsDNA, one strand shown. A digest of the protocol:
as §1

CRX, sequence (O43186 whole entry): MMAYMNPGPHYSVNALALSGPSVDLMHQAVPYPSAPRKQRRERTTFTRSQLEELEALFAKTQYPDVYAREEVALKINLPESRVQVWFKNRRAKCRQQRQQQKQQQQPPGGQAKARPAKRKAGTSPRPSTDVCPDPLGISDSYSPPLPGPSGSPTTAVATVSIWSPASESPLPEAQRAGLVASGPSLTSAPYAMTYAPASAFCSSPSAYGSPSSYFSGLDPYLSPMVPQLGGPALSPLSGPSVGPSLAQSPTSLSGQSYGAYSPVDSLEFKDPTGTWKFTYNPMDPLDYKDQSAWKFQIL
ETV6, sequence (P41212 whole entry): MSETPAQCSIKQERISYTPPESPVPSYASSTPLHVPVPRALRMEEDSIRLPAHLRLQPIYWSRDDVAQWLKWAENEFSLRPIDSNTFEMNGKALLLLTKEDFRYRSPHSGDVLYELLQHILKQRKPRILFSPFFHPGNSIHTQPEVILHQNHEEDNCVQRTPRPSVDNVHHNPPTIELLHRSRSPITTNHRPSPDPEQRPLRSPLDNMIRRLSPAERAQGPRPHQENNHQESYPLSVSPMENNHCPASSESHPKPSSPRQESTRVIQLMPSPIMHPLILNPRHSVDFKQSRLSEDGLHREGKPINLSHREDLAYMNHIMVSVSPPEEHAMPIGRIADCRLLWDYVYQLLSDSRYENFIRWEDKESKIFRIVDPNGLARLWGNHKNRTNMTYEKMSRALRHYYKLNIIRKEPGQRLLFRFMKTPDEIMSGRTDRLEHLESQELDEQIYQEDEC
ETV5, sequence (P41161 whole entry): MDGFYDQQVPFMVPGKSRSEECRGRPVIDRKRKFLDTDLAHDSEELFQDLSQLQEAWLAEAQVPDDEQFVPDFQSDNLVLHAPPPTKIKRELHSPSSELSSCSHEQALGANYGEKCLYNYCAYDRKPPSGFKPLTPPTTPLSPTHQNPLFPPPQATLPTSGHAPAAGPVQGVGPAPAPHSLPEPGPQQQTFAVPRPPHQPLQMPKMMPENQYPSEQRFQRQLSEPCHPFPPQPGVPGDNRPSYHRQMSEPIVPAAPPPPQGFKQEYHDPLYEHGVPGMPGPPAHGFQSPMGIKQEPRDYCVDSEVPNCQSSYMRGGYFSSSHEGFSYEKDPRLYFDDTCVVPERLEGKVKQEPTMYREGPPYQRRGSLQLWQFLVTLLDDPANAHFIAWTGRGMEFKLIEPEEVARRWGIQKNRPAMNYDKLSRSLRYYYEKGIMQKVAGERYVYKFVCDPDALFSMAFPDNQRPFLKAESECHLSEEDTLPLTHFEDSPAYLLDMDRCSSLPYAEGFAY
ETV1, sequence (P50549 whole entry): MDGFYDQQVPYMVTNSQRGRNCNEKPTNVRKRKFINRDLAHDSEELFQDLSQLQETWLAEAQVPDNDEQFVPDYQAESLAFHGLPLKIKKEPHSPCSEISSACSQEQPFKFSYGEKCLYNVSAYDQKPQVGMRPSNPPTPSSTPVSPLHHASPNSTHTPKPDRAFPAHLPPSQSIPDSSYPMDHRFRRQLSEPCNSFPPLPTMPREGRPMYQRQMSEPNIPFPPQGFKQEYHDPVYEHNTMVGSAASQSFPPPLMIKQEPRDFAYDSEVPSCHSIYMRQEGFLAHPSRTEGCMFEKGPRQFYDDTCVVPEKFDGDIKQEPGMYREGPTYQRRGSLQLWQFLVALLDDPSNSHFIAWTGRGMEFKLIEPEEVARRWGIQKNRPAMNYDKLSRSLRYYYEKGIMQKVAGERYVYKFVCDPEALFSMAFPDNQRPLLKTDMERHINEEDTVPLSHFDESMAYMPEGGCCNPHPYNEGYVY
ELF4, sequence (Q99607 whole entry): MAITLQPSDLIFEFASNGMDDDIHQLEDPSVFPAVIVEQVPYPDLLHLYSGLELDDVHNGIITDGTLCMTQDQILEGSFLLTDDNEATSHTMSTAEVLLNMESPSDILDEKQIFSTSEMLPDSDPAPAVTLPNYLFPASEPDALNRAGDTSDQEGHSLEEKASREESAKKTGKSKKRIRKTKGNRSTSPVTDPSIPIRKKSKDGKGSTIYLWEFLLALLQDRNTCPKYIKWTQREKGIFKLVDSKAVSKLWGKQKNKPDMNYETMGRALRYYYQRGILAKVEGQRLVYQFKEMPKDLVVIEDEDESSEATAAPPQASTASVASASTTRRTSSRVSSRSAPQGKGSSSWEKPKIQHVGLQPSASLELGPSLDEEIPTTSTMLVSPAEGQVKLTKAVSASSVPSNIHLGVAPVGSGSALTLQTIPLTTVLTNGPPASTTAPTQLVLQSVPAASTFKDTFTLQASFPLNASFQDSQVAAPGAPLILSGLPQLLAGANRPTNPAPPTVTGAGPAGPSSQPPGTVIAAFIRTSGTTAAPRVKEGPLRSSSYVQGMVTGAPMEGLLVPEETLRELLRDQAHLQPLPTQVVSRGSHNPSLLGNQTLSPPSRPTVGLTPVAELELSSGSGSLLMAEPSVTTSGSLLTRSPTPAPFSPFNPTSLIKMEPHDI
HSF1, sequence (Q00613 whole entry): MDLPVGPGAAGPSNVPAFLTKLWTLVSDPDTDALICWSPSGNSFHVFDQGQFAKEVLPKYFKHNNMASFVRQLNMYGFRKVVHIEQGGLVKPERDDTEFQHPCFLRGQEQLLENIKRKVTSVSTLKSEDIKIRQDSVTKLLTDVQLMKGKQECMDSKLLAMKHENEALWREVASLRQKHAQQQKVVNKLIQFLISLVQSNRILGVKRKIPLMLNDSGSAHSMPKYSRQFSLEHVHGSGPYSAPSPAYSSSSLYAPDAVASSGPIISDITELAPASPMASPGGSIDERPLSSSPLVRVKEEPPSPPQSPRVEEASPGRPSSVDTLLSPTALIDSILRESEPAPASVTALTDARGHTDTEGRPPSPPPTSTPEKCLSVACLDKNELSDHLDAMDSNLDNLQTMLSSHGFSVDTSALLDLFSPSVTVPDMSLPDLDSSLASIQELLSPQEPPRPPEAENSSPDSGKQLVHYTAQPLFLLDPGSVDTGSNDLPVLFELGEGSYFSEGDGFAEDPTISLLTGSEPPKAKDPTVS

On to TTTCCG, for which the binding signal in the assay with FEV is 5.31 fold enrichment (6-mer frequency, TF over GST control); with ETV5 it was 4.02 fold enrichment (6-mer frequency, TF over GST control); in the assay with HSF1, 1.48 fold enrichment (6-mer frequency, TF over GST control); with SPIC, 3.86 fold enrichment (6-mer frequency, TF over GST control); in the assay with ELF4, 3.35 fold enrichment (6-mer frequency, TF over GST control); with ELK4 it was 2.97 fold enrichment (6-mer frequency, TF over GST control). Further, the binding signal with ETV2 was 3.65 fold enrichment (6-mer frequency, TF over GST control); with ELF3, 3.54 fold enrichment (6-mer frequency, TF over GST control); with CRX, 1.39 fold enrichment (6-mer frequency, TF over GST control); in the assay with ETV1 it was 3.76 fold enrichment (6-mer frequency, TF over GST control); with ERF it was 3.3 fold enrichment (6-mer frequency, TF over GST control); with ETV3L, 3.52 fold enrichment (6-mer frequency, TF over GST control). Besides, the binding signal with ETS2 was 3.92 fold enrichment (6-mer frequency, TF over GST control); with SPDEF, 3.35 fold enrichment (6-mer frequency, TF over GST control); with ETV7 it was 3.55 fold enrichment (6-mer frequency, TF over GST control); with ELF5 it was 5.34 fold enrichment (6-mer frequency, TF over GST control); with ETV3, 4.06 fold enrichment (6-mer frequency, TF over GST control); with ETV6, 4.37 fold enrichment (6-mer frequency, TF over GST control).
